This passage reports binding signal results from PMC12136788.

Whole data set: some 24,000 sequences, median “enrichment r” near 0.99, cut for the highest 2% near 3.7. A selection follows.

To fix the notation:
T1: UNK ZnF1-3 (human, UniProt Q9C0B0 31-174)
T1 sequence: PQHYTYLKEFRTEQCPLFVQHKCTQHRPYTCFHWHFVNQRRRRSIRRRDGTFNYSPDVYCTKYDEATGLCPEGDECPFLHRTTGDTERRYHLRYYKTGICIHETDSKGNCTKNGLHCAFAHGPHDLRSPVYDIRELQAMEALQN

B1: chr7:7679991:7679992:-_ENSG00000106399_ENST00000396682|hu_hu|hu_hu_hu_mus_False|48_88 (ssRNA)
RNA: GGGAGUUCUACAGUCCGACGAUCUGGGAUGAAUCUUUUCCAGCUUCCCUACGAAGCACACGGGCCGGUCGAUAUACUGUGGUAACAUGCCGGCGUUGACGCGCGCUUUGGGGAGCUGCAUUAUGUCCUCCAUGAUUCUGCCGCCAACAGAGGAUUGAGCAUCA
B2: chr9:56909451:56909452:+_ENSMUSG00000032290_ENSMUST00000034832|mus_hu|motif|central (ssRNA)
RNA: GGGAGUUCUACAGUCCGACGAUCCAUAAGUGCACACACACACACACACAGAAUGACAGAAAGGACUGGAAUACACGCCCGGCUUAUAAACGUGCUUGGCACUCAGGACGAUCUCUAGAAUAUGUAACUUGGUCAAGCUCUCUGCAACAGAGGAUUGAGCAUCA
B3: 62695852_62700603_289_3pUTR_ENSMUSG00000042211_ENSMUST00000048688|mouse|control|control (ssRNA)
RNA: GGGAGUUCUACAGUCCGACGAUCAGCUUCCGAGAGAGGCAUUCCAUGCACAUGAUGUCCUGUAGUGGCAGGUACCUGAAGAUAUGACAGAGCACUUCAUGUGACAGCUGGUUCAUGUAGUCCUUCUCUUCAUCGGCUGUCAUUCAACAGAGGAUUGAGCAUCA
B4: chr7:151048522:151048523:+_ENSG00000013374_ENST00000566856|hu_mus|hu_hu_hu_mus_True|58_78 (ssRNA)
RNA: GGGAGUUCUACAGUCCGACGAUCCUGUUUCUUAUUUAUUACGAUCUUGAUGUAAUUUUCUUGAAGUCCGAAAGUUUCAGCUAUUUUACACCUCAGGUCUCUACCAGUGACAUGCAAGCGGGUCUCCAACAAGCUUUUCUUAUCCAACAGAGGAUUGAGCAUCA
B5: chr14:78183846:78183847:+_ENSG00000119705_ENST00000557342|hu_hu|hu_hu_hu_mus_False|18_108 (ssRNA)
RNA: GGGAGUUCUACAGUCCGACGAUCUCUGUCUCAAAAAUCUUCAUCAGAUGUUUGAGCUCCGUGCAAAGCCUUUGCUCUUUGAGCUUGAACGUGGAUCUAUGGGAGGGAAAGCACUGUAUUUUCCUGUAAUUUUUUUUUUAAAGACAACAGAGGAUUGAGCAUCA
B6: chr1:220276048:220276049:+_ENSG00000067704_ENST00000302637|hu_hu|hu_hu_hu_mus_True|78_108 (ssRNA)
RNA: GGGAGUUCUACAGUCCGACGAUCGCAAACAGCUUCAUUGGCGGGAAUUGUCCAAGGUUGUGUGGUCCAAACUAAAACGCUAACAGGGGAUGAGGCAUCUGUAAGAGACUCCAACUUCGGAGGAGGUCUCAGGAGGGGGAAUCUCAACAGAGGAUUGAGCAUCA

For the assay, the target named is T1, UNK ZnF1-3. Nature of the assay: nsRBNS (natural sequence RNA bind-n-seq); RBNS binding buffer (assumed for nsRBNS): 25 mM Tris pH 7.5, 150 mM KCl, 3 mM MgCl2, 0.01% Triton X-100, 500 ug/ml BSA, 20 U/ml SUPERase-In, 4 C; UNK is unkempt and MSI1 is Musashi-1; names of the RNAs are library labels; protein concentration not given here; high values mean tight binding.
B1: the binding signal was found to be 0.421 enrichment R.
B2 returned a binding signal of 1.4 enrichment R.
Turning to B3, the binding signal was 1.2 enrichment R.
With B4, the binding signal amounted to 0.64 enrichment R.
With B5, the binding signal was 1.24 enrichment R.
The figure for B6 is 1.64 enrichment R.
